Sm TGR inh: qHTS Assay for the Inhibitors of Schistosoma Mansoni Peroxiredoxins. purified TGR, DTNB reduction, TNB absorbance 405 nm. Potency, µM (highest dose often 114 µM), without a hit: at the highest dose activity change, negative = inhibition, usual class: inhibitors. 3% of 360,000 active; note: potency is the fitted concentration of half-maximal effect; nearly all actives have a fitted effect of over 60% in size
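First, TGR (20 nM dispensed) and NADPH were mixed with compound. Second, a 15 min room-temperature incubation followed. Third, further NADPH and then DTNB were added to start the reaction. Finally, TNB absorbance was monitored kinetically.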
Pf growth 96h: Primary qHTS for delayed death inhibitors of the malarial parasite plastid, 96 hour incubation; P. falciparum luciferase reporter growth, 96 h; Potency, µM (series often up to 28.7 µM), inactives show at the top dose activity change, negative = inhibition, hits mostly inhibitors; 6.9% of 320,000 active; AID 504834, 2011; note: potency is the fitted concentration of half-maximal effect
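Cell-based qHTS: luciferase-tagged P. falciparum in erythrocytes (2% hematocrit, 0.05% parasitemia final) incubated with compounds for 96 hours, 37 C, 5% CO2; luciferase detection reagent then added and luminescence measured.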
HCMV inh: qHTS Assay for inhibitors of the human cytomegalovirus (HCMV); 4.5% of 410,000 active; activity change, negative = inhibition, % at 57.5 µM; HFF cells, HCMV-luciferase reporter, 72 h; active compounds read low; in the data active = activity change below about -60%; inconclusive = no clear call, values can overlap the other calls; inactive = above about -39%
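Luciferase read-out from HCMV-luciferase-infected HFFs (MOI 1 PFU/cell) 72 h post infection at 37C; compounds added after 16 h cell attachment; activity normalized between buffer-only basal and Salinomycin (10uM) inhibitor controls.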
Giardia FBPA inh-1: qHTS Assay for Inhibitors of Fructose-1,6-bisphosphate Aldolase from Giardia Lamblia; AID 2451, 2010; Potency, µM (top dose mostly 59.6 µM), inactives show at the top dose activity, negative = inhibition, most hits filed as inhibitors; 0.71% of 290,000 active; A8B2U2; purified Giardia FBPA; note: potency is the fitted concentration of half-maximal effect; nearly all actives have a fitted effect of over 55% in size
Target sequence (A8B2U2 whole entry, looked up): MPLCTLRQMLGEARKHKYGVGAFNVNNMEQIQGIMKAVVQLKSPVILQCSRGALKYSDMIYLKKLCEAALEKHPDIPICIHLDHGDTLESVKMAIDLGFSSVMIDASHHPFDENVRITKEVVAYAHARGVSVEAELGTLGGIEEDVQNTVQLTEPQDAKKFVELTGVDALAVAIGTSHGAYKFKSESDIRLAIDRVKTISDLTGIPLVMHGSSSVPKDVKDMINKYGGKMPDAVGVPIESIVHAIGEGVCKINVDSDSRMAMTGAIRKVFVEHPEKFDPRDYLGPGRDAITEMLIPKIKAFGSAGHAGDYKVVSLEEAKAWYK
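Giardia FBPA (40 nM reagent) was preincubated 10 min at RT with compound (up to 57.5 uM final), then substrate plus GAPDH/TPI/NAD/arsenate coupling system with diaphorase/resazurin was added; resorufin fluorescence (525/598 nm) was read after 20 min.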
Pf growth 48h: Primary qHTS for delayed death inhibitors of the malarial parasite plastid, 48 hour incubation; Potency, µM (titrated, usually from 28.7 µM), for inactives: top-dose activity change, negative = inhibition, actives largely listed as inhibitors; AID 504832, 2011; P. falciparum luciferase growth in erythrocytes, 48 h; 5.9% of 310,000 active; note: potency is the fitted concentration of half-maximal effect
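Compounds are pin-transferred into medium, infected erythrocytes (2% hematocrit, 0.1% parasitemia final) are added, and plates sit one parasite generation at 37 C in 5% CO2. Detection reagent is then added and luminescence measured.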
Giardia growth: qHTS Assay for Inhibitors of Fructose-1,6-bisphosphate Aldolase from Giardia Lamblia: Giardia lamblia growth inhibition. Potency, µM (titrated, usually from 57.5 µM), for inactives: at the highest dose activity change, negative = inhibition, most hits filed as inhibitors. shares compounds with Giardia FBPA inh-1. Giardia lamblia trophozoite growth inhibition. 5% of 1,500 active;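 note: potency is the fitted concentration of half-maximal effect; trophozoites exposed to compound for 48 h at 37 °C; nearly all actives have a fitted effect of over 70% in size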
Mammal cell tox: qHTS Assay for Inhibitors of Fructose-1,6-bisphosphate Aldolase from Giardia Lamblia: Mammalian cellular toxicity; Potency, µM (highest dose often 57.5 µM), for inactives: at the top dose viability change, negative = toxicity, usual class: inhibitors; mammalian cell viability counter-screen, qHTS; 4% of 1,500 active; shares compounds with Giardia FBPA inh-1;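 note: Chinese hamster ovary cells used as mammalian cytotoxicity surrogate; viability measured as cellular ATP by luminescence; potency is the fitted concentration of half-maximal effect; compound exposure lasted 48 h before reading; nearly all actives have a fitted effect of over 60% in size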
Giardia FBPA inh-2: qHTS Assay for Inhibitors of Fructose-1,6-bisphosphate Aldolase from Giardia Lamblia: Primary screen confirmation | shares compounds with Giardia FBPA inh-1 | purified Giardia aldolase enzyme activity, qHTS | Potency, µM (top dose mostly 57.5 µM), for inactives: at the top dose activity change, negative = inhibition, most hits filed as inhibitors | 5% of 1,500 active; note: potency is the fitted concentration of half-maximal effect; nearly all actives have a fitted effect of over 45% in size
Rabbit FBPA inh: qHTS Assay for Inhibitors of Fructose-1,6-bisphosphate Aldolase from Giardia Lamblia: Rabbit FBPA Selectivity | shares compounds with Giardia FBPA inh-1 | Rabbit muscle FBPA enzyme inhibition, selectivity counter-screen | Potency, µM (titrated, usually from 57.5 µM), for the others: at the highest dose activity, negative = inhibition, actives largely listed as inhibitors | 4% of 1,500 active | AID 2794, 2010; note: potency is the fitted concentration of half-maximal effect; nearly all actives have a fitted effect of over 60% in size
Target sequence (P00883 whole entry, looked up): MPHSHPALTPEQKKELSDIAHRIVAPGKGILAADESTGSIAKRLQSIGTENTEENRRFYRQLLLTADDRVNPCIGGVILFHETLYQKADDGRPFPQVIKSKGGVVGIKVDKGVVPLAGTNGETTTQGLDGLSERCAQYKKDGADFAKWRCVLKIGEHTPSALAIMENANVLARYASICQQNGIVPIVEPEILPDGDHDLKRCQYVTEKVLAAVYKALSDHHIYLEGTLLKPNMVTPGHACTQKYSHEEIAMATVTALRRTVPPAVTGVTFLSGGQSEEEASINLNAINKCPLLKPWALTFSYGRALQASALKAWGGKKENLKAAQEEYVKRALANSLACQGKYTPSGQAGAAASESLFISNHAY
GAPDH coupling: qHTS Assay for Inhibitors of Fructose-1,6-bisphosphate Aldolase from Giardia Lamblia: Coupling assay counterscreen confirmation; 6% of 1,500 active; Potency, µM (doses to about 57.5 µM), inactives show at the highest dose activity change, negative = inhibition, actives largely listed as inhibitors; shares compounds with Giardia FBPA inh-1; GAPDH coupling enzyme counterscreen, biochemical, qHTS; AID 2795, 2010; note: potency is the fitted concentration of half-maximal effect; nearly all actives have a fitted effect of over 55% in size
The depositor's hits bear a star; ? = inconclusive; · = no result given; ! = a repeat was not active; [ ] = another dose, or the depositor's remark. Most compounds without a hit are left out; they make up all but 14% or so of the library. Unless noted, calls come from the whole dose curve; as a rule, active = well fitted curve in the direction sought with a large enough effect; inconclusive = small, poorly fitted or top-dose-only effect, or another doubt; inactive = no such curve, though single readings can be large; an effect the other way counts as inactive or inconclusive. % is set by controls: 0 for no effect and ±100 for the full control effect.

SMILES	Sm TGR inh	Pf growth 96h	HCMV inh	Giardia FBPA inh-1	Pf growth 48h	Giardia growth	Mammal cell tox	Giardia FBPA inh-2	Rabbit FBPA inh	GAPDH coupling
CCOC(=O)C1=C(COC(=O)C2CC(=O)N(c3ccccc3F)C2)NC(=O)NC1C (centres undefined)	-5%	?	-20	·	-21%	·	·	·	·	·
COc1cc(/C=C\c2ccc(OC)cc2OC)cc(OC)c1	·	·	·	-2%	·	·	·	·	·	·
CCN1CCc2nc(N)sc2C1	-8%	-5%	?	11µM*	-3%	-19%	14%	?	?	28µM*
CCOC(=O)C1CCCN(CCC(=O)Nc2ccc(Br)c(C)c2)C1 (centres undefined)	-9%	13%	31	14µM*	30%	?	-8%	4%	8%	10%
O=C(c1ccccc1Oc1ccc([N+](=O)[O-])cc1)N1CCOCC1	-10%	-22%	-7	·	5%	·	·	·	·	·
COc1cc(C(c2c(C)[nH][nH]c2=O)c2c(C)[nH][nH]c2=O)cc([N+](=O)[O-])c1O	-20%	-27%	-5	16µM*	?	-29%	-12%	5.6µM*	?	-16%
COc1ccc(Cl)cc1N=C1NC(=O)CC(C(=O)Nc2ccccc2C(F)(F)F)S1 (centres undefined)	-8%	·	11	·	·	·	·	·	·	·
CCc1cccc(C)c1NC(=S)N(CCCN1CCOCC1)Cc1cccnc1	16%	?	-7	16µM*	?	-2%	8%	6%	13%	10%
Cc1nnc(SCC(=O)c2c(N)n(C3CC3)c(=O)[nH]c2=O)n1-c1ccccc1	5%	?	?	·	?	·	·	·	·	·
Cc1cccc(NC(=O)Cn2c(SCC(=O)NCc3ccccc3)nc3ccccc32)c1C	-20%	·	5	·	·	·	·	·	·	·
COc1ccc(CN2CCNCC2)c(OC)c1OC	?	-22%	?	22µM*!	-65%	-4%[10.4 µM]	4%	-1%	1%	19%
S=C(Nc1nc2c(s1)CCCC2)NC1CC1	2.5µM*	0%	3	14µM*	?	-13%	3%	3%	2%	2%
Cc1[nH]nc(N=CC2=C(O)CC(C)(C)CC2=O)c1-c1ccccc1	-19%	28%	38	-4%	35%	·	·	·	·	·
CCOC(=O)c1cc(S(=O)(=O)N2CCN(C3CCCCC3)CC2)cn1C	-15%	82%	-10	-1%	-3%	·	·	·	·	·
CC(C)C[C@@H]1COc2cc(NC3CC3)ccc2S(=O)(=O)N1	·	·	-14	·	·	·	·	·	·	·
FC(F)Sc1ccc(NC(=S)NC2CCCCC2)cc1	-4%	?	7	-4%	·	·	·	·	·	·
COC(=O)C1=C(O)/C(=C\c2cc(C)n(-c3ccc(F)cc3)c2C)N=C1C	28µM*	7%	9	16µM*	?	15%[10.4 µM]	-7%	-18%	-25%	-14%
CN1CC[C@@]2(C)c3cc(O)ccc3N(C)C2O1 (some centres undefined)	·	·	·	0.63µM*	·	?	-21%	2.5µM*	3.5µM*	4.5µM*
CCC(=O)NC1=C(Cl)C(=O)C(NC(=O)CC)=C(Cl)C1=O	0.22µM*	4.7µM*	-94*	1.8µM*	7.4µM*	14%[38.3 µM]	?	2.9µM*	5.2µM*	3.7µM*
CCNC(=S)NS(=O)(=O)c1ccccc1	-3%	51%	-22	7.9µM*	5%	-16%	12%	1%	10%	14%
O=C(NCSc1ccncn1)c1ccccc1	28µM*	30%	15	16µM*	?	8%[10.4 µM]	1%	7%	5%	10%
CCc1cc2c(SCC(=O)Nc3ccc(NC(C)=O)cc3)ncnc2s1	-3%	?	8	·	?	·	·	·	·	·
CCOc1ccc(C2/C(=C(\O)c3ccc4c(c3)OCCO4)C(=O)C(=O)N2CCN2CCOCC2)cc1OC (centres undefined)	-26%	?	·	·	15%	·	·	·	·	·
COc1ccc(C2N(C(=O)c3ccccc3)CCN2C(=O)c2ccc(C)cc2)cc1 (centres undefined)	3%	?	-8	0%	·	·	·	·	·	·
CN(Cc1ccccc1)C(=O)C1CCN(S(=O)(=O)c2cc([N+](=O)[O-])ccc2Cl)CC1	7%	?	-38	4%	-28%	·	·	·	·	·
CCOc1cccc(NC(=O)C2CC(=O)N(C)C(=Nc3cccc(F)c3)S2)c1 (centres undefined)	0%	?	43	-8%	?	·	·	·	·	·
CCn1c(O)c(C#N)c(C)cc1=O	?	23%	41	13µM*	10%	?	28%	?	?	?
COc1cc2c(cc1OC)CN(C(=O)CN1CCN(S(=O)(=O)c3ccccc3Br)CC1)CC2	-24%	11%	-20	16µM*	?	3%	-5%	1%	-5%	9%
